Assay results reported in PMC7862700, “An all-to-all approach to the identification of sequence-specific readers for epigenetic DNA modifications on cytosine”.

Tests used:
Assay in all cases: DAPPL (digital affinity profiling via proximity ligation, sequencing); 10 mM Tris-HCl pH 7.5, 50 mM NaCl, 1 mM DTT, 4% glycerol, room temperature, 30 min; GST-TFs on glutathione beads, 16-mer random dsDNA library, 0.1% formaldehyde crosslink after washing; high values mean tight binding
Settings in all cases: protein: recombinant; tags: N-terminal GST; dsDNA, one strand shown
[1] = target: T1, ERF (Homo sapiens, UniProt P50548 1-548)
T1 sequence: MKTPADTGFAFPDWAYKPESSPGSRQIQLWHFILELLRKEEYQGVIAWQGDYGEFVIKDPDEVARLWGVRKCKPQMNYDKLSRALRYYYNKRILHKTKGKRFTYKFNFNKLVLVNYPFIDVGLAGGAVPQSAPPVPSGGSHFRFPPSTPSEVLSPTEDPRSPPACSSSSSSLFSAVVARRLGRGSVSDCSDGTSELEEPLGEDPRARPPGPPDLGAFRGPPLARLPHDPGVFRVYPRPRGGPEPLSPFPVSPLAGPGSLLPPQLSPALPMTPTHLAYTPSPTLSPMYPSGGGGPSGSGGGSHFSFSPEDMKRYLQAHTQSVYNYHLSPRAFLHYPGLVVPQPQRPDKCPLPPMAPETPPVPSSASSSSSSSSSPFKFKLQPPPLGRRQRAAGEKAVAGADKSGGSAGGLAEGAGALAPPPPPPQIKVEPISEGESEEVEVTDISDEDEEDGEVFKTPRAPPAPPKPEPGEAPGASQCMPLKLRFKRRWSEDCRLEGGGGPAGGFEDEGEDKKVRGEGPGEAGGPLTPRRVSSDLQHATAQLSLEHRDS
In short: (§1)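 The binding signal reported is, for every hexamer, its read frequency for a factor over its read frequency for the tag-only sample. Reads came from pools of yeast-expressed, GST-fused human transcription factors on glutathione beads, barcoded with DNA and mixed with that sample, which were incubated with 200 nmole of a random double-stranded 16-mer DNA library in Tris/NaCl/DTT/glycerol buffer at room temperature for 30 min. After washing, the pools were crosslinked with 0.1% formaldehyde, proximity-ligated with BsaI/T4 ligase for 1 h at 37 °C, PCR-amplified and sequenced on an Illumina NextSeq500.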

[2] = target: T2, ETV3L (Homo sapiens, UniProt Q6ZN32 1-361)
T2 sequence: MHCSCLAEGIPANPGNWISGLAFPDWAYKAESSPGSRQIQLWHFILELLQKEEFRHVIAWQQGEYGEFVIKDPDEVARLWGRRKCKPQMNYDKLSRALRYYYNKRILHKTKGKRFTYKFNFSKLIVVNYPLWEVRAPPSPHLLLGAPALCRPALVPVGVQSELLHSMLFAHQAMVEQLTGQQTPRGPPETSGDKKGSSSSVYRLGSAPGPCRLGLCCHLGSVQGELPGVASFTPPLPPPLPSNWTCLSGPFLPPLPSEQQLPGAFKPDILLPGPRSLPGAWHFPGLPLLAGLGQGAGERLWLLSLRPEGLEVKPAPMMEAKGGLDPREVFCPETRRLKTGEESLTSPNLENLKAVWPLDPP
In short: as §1

[3] = target: T3, ETS2 (Homo sapiens, UniProt P15036 1-469)
T3 sequence: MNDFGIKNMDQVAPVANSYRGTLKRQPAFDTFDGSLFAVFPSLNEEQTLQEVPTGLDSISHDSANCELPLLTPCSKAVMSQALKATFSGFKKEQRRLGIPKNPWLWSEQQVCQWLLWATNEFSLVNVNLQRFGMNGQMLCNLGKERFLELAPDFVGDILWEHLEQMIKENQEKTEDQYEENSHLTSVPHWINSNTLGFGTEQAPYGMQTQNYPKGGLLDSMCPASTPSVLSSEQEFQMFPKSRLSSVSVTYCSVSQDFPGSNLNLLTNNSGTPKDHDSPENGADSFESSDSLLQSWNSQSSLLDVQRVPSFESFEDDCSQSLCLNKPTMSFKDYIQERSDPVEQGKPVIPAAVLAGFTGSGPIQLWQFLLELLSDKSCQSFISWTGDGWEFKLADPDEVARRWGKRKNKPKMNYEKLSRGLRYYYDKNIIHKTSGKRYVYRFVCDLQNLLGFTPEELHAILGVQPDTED
In short: as §1

[4] = target: T4, SPDEF (Homo sapiens, UniProt O95238 1-335)
T4 sequence: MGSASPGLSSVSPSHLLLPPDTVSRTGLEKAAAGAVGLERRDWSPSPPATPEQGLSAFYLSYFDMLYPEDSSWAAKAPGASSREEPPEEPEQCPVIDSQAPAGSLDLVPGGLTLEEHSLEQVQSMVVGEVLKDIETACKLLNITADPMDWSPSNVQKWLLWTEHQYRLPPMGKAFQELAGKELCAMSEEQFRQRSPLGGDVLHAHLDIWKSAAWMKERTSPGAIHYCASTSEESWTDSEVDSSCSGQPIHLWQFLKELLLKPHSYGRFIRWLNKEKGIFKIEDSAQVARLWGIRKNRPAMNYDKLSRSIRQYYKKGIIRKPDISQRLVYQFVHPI
In short: as §1

[5] = target: T5, ETV7 (Homo sapiens, UniProt Q9Y603 1-341)
T5 sequence: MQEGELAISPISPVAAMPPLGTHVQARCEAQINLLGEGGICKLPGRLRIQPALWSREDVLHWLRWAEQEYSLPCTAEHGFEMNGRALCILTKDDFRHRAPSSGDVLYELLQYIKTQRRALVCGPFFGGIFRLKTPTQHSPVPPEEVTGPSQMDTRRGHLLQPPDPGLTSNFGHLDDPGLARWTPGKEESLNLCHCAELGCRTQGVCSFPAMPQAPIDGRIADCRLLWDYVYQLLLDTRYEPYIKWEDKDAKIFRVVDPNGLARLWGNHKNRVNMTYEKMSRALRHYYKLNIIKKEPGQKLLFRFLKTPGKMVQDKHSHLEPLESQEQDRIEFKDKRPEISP
In short: as §1

[6] = target: T6, ELF5 (Homo sapiens, UniProt Q9UKW6-2 1-255)
T6 sequence: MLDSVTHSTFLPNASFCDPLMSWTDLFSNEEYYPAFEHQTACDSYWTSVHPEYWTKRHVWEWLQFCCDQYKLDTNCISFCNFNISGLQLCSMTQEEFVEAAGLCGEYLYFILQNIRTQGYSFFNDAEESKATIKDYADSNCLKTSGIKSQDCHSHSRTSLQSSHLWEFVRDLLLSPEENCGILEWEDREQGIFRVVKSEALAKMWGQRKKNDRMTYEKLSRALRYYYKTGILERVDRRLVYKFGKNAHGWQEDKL
In short: as §1

[7] = target: T7, ETV3 (Homo sapiens, UniProt P41162-2 1-143)
T7 sequence: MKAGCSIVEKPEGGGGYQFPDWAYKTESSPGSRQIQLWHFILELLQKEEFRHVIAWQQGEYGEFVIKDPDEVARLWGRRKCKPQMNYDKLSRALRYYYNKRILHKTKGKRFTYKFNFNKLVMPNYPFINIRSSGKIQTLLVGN
In short: as §1

[8] = target: ETV6 (Homo sapiens, UniProt P41212 1-452)
In short: as §1

ETV6, sequence (P41212 whole entry): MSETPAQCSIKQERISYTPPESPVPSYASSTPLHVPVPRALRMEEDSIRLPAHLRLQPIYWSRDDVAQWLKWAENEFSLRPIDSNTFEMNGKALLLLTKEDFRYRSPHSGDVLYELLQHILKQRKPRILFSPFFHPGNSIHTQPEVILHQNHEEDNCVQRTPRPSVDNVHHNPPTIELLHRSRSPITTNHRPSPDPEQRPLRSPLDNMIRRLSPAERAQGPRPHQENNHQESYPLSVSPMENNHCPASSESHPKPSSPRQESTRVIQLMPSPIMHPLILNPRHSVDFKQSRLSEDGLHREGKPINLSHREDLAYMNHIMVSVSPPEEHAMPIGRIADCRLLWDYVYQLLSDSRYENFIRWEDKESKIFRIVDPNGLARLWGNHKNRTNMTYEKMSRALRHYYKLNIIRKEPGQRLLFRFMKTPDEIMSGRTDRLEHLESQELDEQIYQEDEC

| Sequence | binding signal [1] | binding signal [2] | binding signal [3] | binding signal [4] | binding signal [5] | binding signal [6] | binding signal [7] | binding signal [8] |
| --- | --- | --- | --- | --- | --- | --- | --- | --- |
| CAACGA | 1.05 fold enrichment (6-mer frequency, TF over GST control) | 1.08 fold enrichment (6-mer frequency, TF over GST control) | 1.11 fold enrichment (6-mer frequency, TF over GST control) | 1.01 fold enrichment (6-mer frequency, TF over GST control) | 1.05 fold enrichment (6-mer frequency, TF over GST control) | 1.01 fold enrichment (6-mer frequency, TF over GST control) | 1.07 fold enrichment (6-mer frequency, TF over GST control) | 1.04 fold enrichment (6-mer frequency, TF over GST control) |
| CTACGT | 1.24 fold enrichment (6-mer frequency, TF over GST control) | 1.29 fold enrichment (6-mer frequency, TF over GST control) | 1.12 fold enrichment (6-mer frequency, TF over GST control) | 1.12 fold enrichment (6-mer frequency, TF over GST control) | 1.35 fold enrichment (6-mer frequency, TF over GST control) | 1.27 fold enrichment (6-mer frequency, TF over GST control) | 1.17 fold enrichment (6-mer frequency, TF over GST control) | 1.42 fold enrichment (6-mer frequency, TF over GST control) |
| TTCGAT | 1.4 fold enrichment (6-mer frequency, TF over GST control) | 1.33 fold enrichment (6-mer frequency, TF over GST control) | 1.33 fold enrichment (6-mer frequency, TF over GST control) | 1.18 fold enrichment (6-mer frequency, TF over GST control) | 1.22 fold enrichment (6-mer frequency, TF over GST control) | 1.2 fold enrichment (6-mer frequency, TF over GST control) | 1.24 fold enrichment (6-mer frequency, TF over GST control) | 1.14 fold enrichment (6-mer frequency, TF over GST control) |
| CATCCG | 1.86 fold enrichment (6-mer frequency, TF over GST control) | 2.11 fold enrichment (6-mer frequency, TF over GST control) | 2.16 fold enrichment (6-mer frequency, TF over GST control) | 3.63 fold enrichment (6-mer frequency, TF over GST control) | 1.96 fold enrichment (6-mer frequency, TF over GST control) | 2.53 fold enrichment (6-mer frequency, TF over GST control) | 2.43 fold enrichment (6-mer frequency, TF over GST control) | 2.03 fold enrichment (6-mer frequency, TF over GST control) |
| GGTTCC | 1.35 fold enrichment (6-mer frequency, TF over GST control) | 1.46 fold enrichment (6-mer frequency, TF over GST control) | 1.59 fold enrichment (6-mer frequency, TF over GST control) | 1.84 fold enrichment (6-mer frequency, TF over GST control) | 1.47 fold enrichment (6-mer frequency, TF over GST control) | 1.75 fold enrichment (6-mer frequency, TF over GST control) | 1.71 fold enrichment (6-mer frequency, TF over GST control) | 1.55 fold enrichment (6-mer frequency, TF over GST control) |
| GCTACA | 1.2 fold enrichment (6-mer frequency, TF over GST control) | 1.29 fold enrichment (6-mer frequency, TF over GST control) | 1.17 fold enrichment (6-mer frequency, TF over GST control) | 1.25 fold enrichment (6-mer frequency, TF over GST control) | 1.18 fold enrichment (6-mer frequency, TF over GST control) | 1.19 fold enrichment (6-mer frequency, TF over GST control) | 1.17 fold enrichment (6-mer frequency, TF over GST control) | 1.17 fold enrichment (6-mer frequency, TF over GST control) |
| AACTAT | 1.17 fold enrichment (6-mer frequency, TF over GST control) | 1.28 fold enrichment (6-mer frequency, TF over GST control) | 1.45 fold enrichment (6-mer frequency, TF over GST control) | 1.42 fold enrichment (6-mer frequency, TF over GST control) | 1.38 fold enrichment (6-mer frequency, TF over GST control) | 1.45 fold enrichment (6-mer frequency, TF over GST control) | 1.28 fold enrichment (6-mer frequency, TF over GST control) | 1.33 fold enrichment (6-mer frequency, TF over GST control) |
| AAGAAT | 1.2 fold enrichment (6-mer frequency, TF over GST control) | 1.15 fold enrichment (6-mer frequency, TF over GST control) | 1.11 fold enrichment (6-mer frequency, TF over GST control) | 1.07 fold enrichment (6-mer frequency, TF over GST control) | 1.1 fold enrichment (6-mer frequency, TF over GST control) | 1.15 fold enrichment (6-mer frequency, TF over GST control) | 1.14 fold enrichment (6-mer frequency, TF over GST control) | 1.08 fold enrichment (6-mer frequency, TF over GST control) |
| GTTATG | 1.05 fold enrichment (6-mer frequency, TF over GST control) | 1.11 fold enrichment (6-mer frequency, TF over GST control) | 1.1 fold enrichment (6-mer frequency, TF over GST control) | 1.12 fold enrichment (6-mer frequency, TF over GST control) | 1.12 fold enrichment (6-mer frequency, TF over GST control) | 1.06 fold enrichment (6-mer frequency, TF over GST control) | 1.14 fold enrichment (6-mer frequency, TF over GST control) | 1.21 fold enrichment (6-mer frequency, TF over GST control) |
